Source: PubChem BioAssay (NCATS)
Values joined by “and” are separate entries in the source; they are usually repeats but may differ in a detail not shown here. Identical values can stand only once. Records with an inconclusive call do not appear. Active and inactive are the calls of the source. Unless noted, calls follow the shape of the dose curve; as a rule, active = well fitted curve in the direction sought with a large enough effect; inconclusive = small, poorly fitted or top-dose-only effect, or another doubt; inactive = no such curve, though single readings can be large; an effect the other way counts as inactive or inconclusive.

Legend:
[1] = tested on: CASKI; assay: Primary qHTS to identify gynecologic anti-cancer compounds using libraries of approved drugs and bioactive compounds (AID 1345084); conditions: Gynecologic cancer cell panel viability, ATPlite luminescence, 48 h; series mostly up to 57.5 µM; also: nearly all actives have a fitted effect of over 55% in size; also: potency is read from the fitted curve at half-maximal effect
Summary of the method: (§1)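 Cell viability after 48 h drug treatment, ATPlite luminescence readout; five doses.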

[2] = tested on: Es-2; assay: as above; conditions: Gynecologic cancer cell panel viability, ATPlite luminescence, 48 h; series mostly up to 57.5 µM
Summary of the method: as §1

[3] = tested on: HeLa; assay: as above; conditions: Gynecologic cancer cell panel viability, ATPlite luminescence, 48 h; series mostly up to 57.5 µM
Summary of the method: as §1

[4] = tested on: Hek293T; assay: as above; conditions: Gynecologic cancer cell panel viability, ATPlite luminescence, 48 h, control line for the selectivity index; series mostly up to 57.5 µM
Summary of the method: as §1

[5] = tested on: JEG-3; assay: as above; conditions: Gynecologic cancer cell panel viability, ATPlite luminescence, 48 h; series mostly up to 57.5 µM
Summary of the method: as §1

[6] = tested on: OV90; assay: as above; conditions: Gynecologic cancer cell panel viability, ATPlite luminescence, 48 h; series mostly up to 57.5 µM
Summary of the method: as §1

[7] = tested on: PA-1; assay: as above; conditions: Gynecologic cancer cell panel viability, ATPlite luminescence, 48 h; series mostly up to 57.5 µM
Summary of the method: as §1

[8] = tested on: SKOV3; assay: as above; conditions: Gynecologic cancer cell panel viability, ATPlite luminescence, 48 h; series mostly up to 57.5 µM
Summary of the method: as §1

[9] = tested on: Tov-21-G; assay: as above; conditions: Gynecologic cancer cell panel viability, ATPlite luminescence, 48 h; series mostly up to 57.5 µM
Summary of the method: as §1

[10] = tested on: Tov112D; assay: as above; conditions: Gynecologic cancer cell panel viability, ATPlite luminescence, 48 h; series mostly up to 57.5 µM
Summary of the method: as §1

[11] = Drug repurposing screens with cells derived from glioblastoma tumor samples (AID 1345199); conditions: GBM patient neurospheres viability, ATP luminescence, 48 h; also: nearly all actives have a fitted effect of over 40% in size; also: potency is read from the fitted curve at half-maximal effect; as to activity, negative = cell killing: % is scaled to controls: 0 for no effect and ±100 for the full control effect
Summary of the method: (§2)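 Four patient lines of CD133+ GBM neurospheres were screened at several concentrations; hits were retested in those lines plus three slower-growing GBM lines, using 48-hour treatment and ATP-based viability.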

[12] = tested on: astro; assay: as above; conditions: viability, ATP luminescence, 48 h; series mostly up to 45.9 µM
Summary of the method: as §2

[13] = biological target: Nuclear receptor subfamily 1 group I member 2 (Rattus norvegicus) (UniProt Q9R1A7); assay: qHTS assay for small molecule activators of the rat pregnane X receptor (rPXR) signaling pathway (AID 651751; call rule not given here; also: 0% is about no effect); conditions: rPXR reporter cells, luciferase (One-Glo), 24 h
Nuclear receptor subfamily 1 group I member 2 (Rattus norvegicus), sequence (Q9R1A7 whole entry, looked up): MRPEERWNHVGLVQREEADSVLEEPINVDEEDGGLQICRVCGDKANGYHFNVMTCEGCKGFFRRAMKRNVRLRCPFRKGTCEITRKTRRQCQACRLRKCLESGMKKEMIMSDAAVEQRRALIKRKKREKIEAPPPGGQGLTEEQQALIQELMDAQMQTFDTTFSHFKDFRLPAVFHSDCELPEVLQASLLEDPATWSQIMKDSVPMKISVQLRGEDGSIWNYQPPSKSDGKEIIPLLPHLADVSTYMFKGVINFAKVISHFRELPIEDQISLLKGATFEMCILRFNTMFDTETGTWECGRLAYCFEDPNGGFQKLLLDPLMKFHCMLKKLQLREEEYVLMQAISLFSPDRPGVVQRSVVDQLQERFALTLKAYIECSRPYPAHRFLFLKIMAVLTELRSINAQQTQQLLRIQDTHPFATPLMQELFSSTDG

[14] = qHTS assay for small molecule activators of the human pregnane X receptor (PXR) signaling pathway (AID 720659; call rule not given here; also: 0% is about no effect)
[15] = at 46.1 µM (top of the series), tumour line C
[16] = at 45.9 µM (top of the series), tumour line B
[17] = at 45.9 µM (top of the series), tumour line D
[18] = at 46 µM (top of the series), tumour line A

S=c1nc[nH]c2nc[nH]c12
inactive: Potency [8] | activity, negative = cell killing [11, 15] -28% | Potency [12]
active: Potency [1] 2.51 µM | Potency [2] 5.62 µM | Potency [3] 5.62 µM | Potency [4] 15.8 µM | Potency [5] 3.55 µM | Potency [6] 7.08 µM | Potency [7] 3.16 µM | Potency [9] 3.16 µM | Potency [10] 8.91 µM | Potency ([11]; tumour line A) 5.01 µM

Cc1cc(O)c2c(c1)C(=O)c1cc(O)cc(O)c1C2=O
inactive: max response [13] 1.52% and -0.614%

CCc1nc(N)nc(N)c1-c1ccc(Cl)cc1
active: Potency [2] 4.47 µM | Potency [3] 14.1 µM | Potency [4] 7.94 µM | Potency [6] 7.94 µM | Potency [7] 7.94 µM | Potency [9] 3.16 µM | Potency [10] 14.1 µM
inactive: Potency [5] | Potency [8] | Potency [12]

CC(=O)N1CCN(c2ccc(OC[C@H]3CO[C@](Cn4ccnc4)(c4ccc(Cl)cc4Cl)O3)cc2)CC1
inactive: Potency [12] | max response [13] -5.89% | outcome [14]

CC(C)C[C@H](NC(=O)[C@H](Cc1ccccc1)NC(=O)c1cnccn1)B(O)O
inactive: Potency [5]
active: Potency [3] 0.316 µM | Potency [6] 0.0447 µM | Potency [8] 0.501 µM | Potency [10] 2 µM and 2.24 µM | Potency [12] 501 nM and 316 nM

C[C@H](Cn1cnc2c(N)ncnc21)OCP(=O)(O)O
inactive: activity, negative = cell killing [11, 16] -17.6% | activity, negative = cell killing [11, 17] -7.53% | activity, negative = cell killing [11, 18] -24.5% | activity, negative = cell killing [11, 15] -20.5% | Potency [12]

C[Se]CCC(N)C(=O)O (stereo not drawn)
inactive: Potency [12]

O=C1c2ccccc2-c2n[nH]c3cccc1c23
active: Potency ([11]; tumour line D) 12.6 µM | Potency [12] 10 µM
inactive: activity, negative = cell killing [11, 15] -13.2%

CCCS(=O)c1ccc2nc(NC(=O)OC)[nH]c2c1 (stereo not drawn)
inactive: Potency [1] | Potency [2] | Potency [5] | Potency [6]
active: Potency [7] 14.1 µM | Potency [10] 8.91 µM

CCOc1cc(CC(=O)N[C@@H](CC(C)C)c2ccccc2N2CCCCC2)ccc1C(=O)O
inactive: activity, negative = cell killing ([11]; at 20 µM (top of the series), tumour line C) -12% | activity, negative = cell killing ([11]; at 21.2 µM (top of the series), tumour line B) -4.95% | activity, negative = cell killing ([11]; at 21.2 µM (top of the series), tumour line D) -25.3% | activity, negative = cell killing ([11]; at 21.3 µM (top of the series), tumour line A) -13.6% | Potency [12]

CC(C)(S)[C@@H](N)C(=O)O
inactive: activity, negative = cell killing [11, 16] -10.5% | activity, negative = cell killing [11, 17] -6.11% | activity, negative = cell killing [11, 18] -3.65% | activity, negative = cell killing [11, 15] -16.2% | Potency [12]

CC(C)[N+]1(C)[C@@H]2CC[C@H]1CC(OC(=O)C(CO)c1ccccc1)C2 (stereo partly drawn)
inactive: activity, negative = cell killing [11, 16] -10.3% and -8.73% | activity, negative = cell killing [11, 17] -5.23% and -7.38% | activity, negative = cell killing [11, 18] -16.8% | activity, negative = cell killing [11, 15] 14% and -28.4% | Potency [12]

CCOC(=O)C1=C[C@@H](OC(CC)CC)[C@H](NC(C)=O)[C@@H](N)C1
inactive: activity, negative = cell killing [11, 16] -10.4% | activity, negative = cell killing [11, 17] -1.97% | activity, negative = cell killing [11, 15] 5.2% | Potency [12]

C[C@]12CCC(=O)C=C1CC[C@@H]1[C@H]2[C@@H](O)C[C@@]2(C)[C@H]1CC[C@]2(O)C(=O)CO
inactive: activity, negative = cell killing [11, 16] -8.77% | activity, negative = cell killing [11, 17] -14.8% | activity, negative = cell killing [11, 18] -3.08% | activity, negative = cell killing [11, 15] 14.8% | Potency [12]

O=P(O)(O)C(O)(Cn1ccnc1)P(=O)(O)O
inactive: activity, negative = cell killing [11, 16] -3.43% | activity, negative = cell killing [11, 17] -0.668% | activity, negative = cell killing [11, 18] -16.2% | activity, negative = cell killing [11, 15] -7.84% | Potency [12]

CN(C)CCc1c[nH]c2ccc(Cn3cncn3)cc12
inactive: activity, negative = cell killing [11, 16] -9.89% | activity, negative = cell killing [11, 17] -20.8% | activity, negative = cell killing [11, 15] -16% | Potency [12]

Nc1ccn([C@@H]2O[C@H](CO)[C@@H](O)C2O)c(=O)n1 (stereo partly drawn)
inactive: Potency [12]

CCCCCCCCOc1ccccc1C(=O)Nc1ccc(C(=O)OCC[N+](C)(CC)CC)cc1
inactive: Potency [2] | Potency [3] | Potency [4] | Potency [5] | Potency [6] | Potency [9] | Potency [10] | activity, negative = cell killing [11, 15] -98.5%
active: Potency ([11]; tumour line A) 14.1 µM | Potency ([11]; tumour line B) 17.8 µM

O=c1oc2cc(O)ccc2s1
active: Potency ([11]; tumour line C) 23.1 µM
inactive: activity, negative = cell killing [11, 16] -24% | Potency [12]

O=C(CS(=O)Cc1ccco1)NCC=CCOc1cc(CN2CCCCC2)ccn1 (stereo not drawn)
inactive: activity, negative = cell killing [11, 16] -14.1% | activity, negative = cell killing [11, 17] -2.16% | activity, negative = cell killing [11, 15] -28% | Potency [12]
active: Potency ([11]; tumour line A) 25.1 µM

O=C1CCc2ccc(OCCCCN3CCN(c4cccc(Cl)c4Cl)CC3)cc2N1
active: Potency ([11]; tumour line A) 3.98 µM | Potency ([11]; tumour line B) 22.4 µM | Potency [12] 31.6 µM
inactive: Potency [1] | Potency [3] | Potency [5] | Potency [6] | Potency [8] | Potency [9] | Potency [10] | activity, negative = cell killing [11, 15] -16.8%

O=C(O)c1cccnc1Nc1cccc(C(F)(F)F)c1
inactive: Potency [1] | Potency [2] | Potency [4] | Potency [5] | Potency [7] | Potency [8] | Potency [9] | Potency [10] | activity, negative = cell killing [11, 16] -15.9% | activity, negative = cell killing [11, 17] -4.12%

COC(=O)C1=C(C)NC(C)=C(C(=O)OCCCN2CCC(c3ccccc3)(c3ccccc3)CC2)C1c1cccc([N+](=O)[O-])c1 (stereo not drawn)
inactive: Potency [3] | Potency [5] | Potency [9] | Potency [10]
active: Potency [12] 17.8 µM

COc1cc(C(C)=O)ccc1OCCCN1CCC(c2noc3cc(F)ccc23)CC1
inactive: Potency [1] | Potency [2] | Potency [3] | Potency [5] | Potency [7] | Potency [9] | Potency [10] | Potency [12]

Cc1ccc(NC(=O)c2ccc(CN3CCN(C)CC3)cc2)cc1Nc1nccc(-c2cccnc2)n1
active: Potency [6] 35.5 µM | Potency [7] 25.1 µM | Potency ([11]; tumour line A) 12.6 µM | Potency ([11]; tumour line B) 20 µM | Potency ([11]; tumour line D) 12.6 µM | Potency [12] 20 µM
inactive: Potency [1] | Potency [3] | activity, negative = cell killing [11, 15] 17.6%
